# Reference: the supplement of paper PMC10037445
# Where “and” joins values, the source holds several entries; their conditions need not be identical. Equal values may be shown once. Over roughly 2,900 compounds, “NF-kB SEAP reporter activity, fold change vs agonist alone” has its median near 0.99; the highest 2% begin near 2.6. The sample holds the highest values, similar compounds and a random draw of the others, so the mix is not that of the screen.
# Assays:
# [1] = system: RAW-Dual; assay: NF-kB SEAP reporter activity, fold change vs agonist alone; cytotoxicity flag (confluency mask): not cytotoxic; higher = enhanced NF-kB activity
# Outline: (§1)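 Reporter activity is given as fold change relative to agonist-alone wells. To measure it, 50 nL of library stock was pin-tooled onto RAW-Dual macrophages (50,000 cells/well, DMEM, 384-well plates), a PRR agonist followed 1 h later, and cells stayed at 37 °C, 5% CO2. Twenty hours on, supernatant was assayed for IRF (QuantiLuc luminescence) and NF-κB (QuantiBlue, 620 nm absorbance), and wells under 70% of agonist-control IncuCyte confluency in both mask sets were marked cytotoxic.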
# [2] = system: RAW-Dual; assay: NF-kB SEAP reporter activity, fold change vs agonist alone; higher = enhanced NF-kB activity; settings: library stock concentration (final ~1000-fold dilution): 10 mM
# Outline: as §1
# [3] = system: RAW-Dual; assay: NF-kB SEAP reporter activity, fold change vs agonist alone; cytotoxicity flag (confluency mask): cytotoxic (confluency <70% of control); higher = enhanced NF-kB activity
# Outline: as §1
# [4] = agonist: ODN 1826 (TLR9) 0.5 ug/mL
# [5] = agonist: Pam2CSK4 (TLR2/6) 0.1 ug/mL
# [6] = agonist: Pam3CSK4 (TLR2/1) 0.1 ug/mL
# [7] = cytotoxicity flag (confluency mask): not cytotoxic, agonist: Imiquimod (TLR7) […]
# [8] = cytotoxicity flag (confluency mask): not cytotoxic, agonist: MPLA (TLR4) […]
# [9] = cytotoxicity flag (confluency mask): cytotoxic (confluency <70% of control), agonist: Imiquimod (TLR7) […]
# [10] = cytotoxicity flag (confluency mask): cytotoxic (confluency <70% of control), agonist: MPLA (TLR4) […]
smiles,measurement,setting,value
CN(C(=O)n1cnc(-c2ccc[n+]([O-])c2)c1)C1CCCCC1 (library stock concentration (final ~1000-fold dilution): 10 mM),NF-kB SEAP reporter activity,[1]; agonist: LPS (TLR4) 0.1 ug/mL,1.04
same,NF-kB SEAP reporter activity,[1]; [4],0.925
same,NF-kB SEAP reporter activity,[1]; [5],0.966
same,NF-kB SEAP reporter activity,[1]; [6],1.01
CN(C(=O)n1cnc(-c2ccc[n+]([O-])c2)c1)C1CCCCC1,NF-kB SEAP reporter activity,[2]; [7],0.995
same,NF-kB SEAP reporter activity,[2]; [8],1.03
CC(=O)Oc1cc2c(cc1Cl)C(c1ccccc1C(=O)O)c1cc(Cl)c(OC(C)=O)cc1O2 (library stock concentration (final ~1000-fold dilution): 10 mM),NF-kB SEAP reporter activity,[1]; agonist: LPS (TLR4) 0.1 ug/mL,1.48
same,NF-kB SEAP reporter activity,[1]; [4],1.24
same,NF-kB SEAP reporter activity,[1]; [5],1.12
same,NF-kB SEAP reporter activity,[1]; [6],1.05
CC(=O)Oc1cc2c(cc1Cl)C(c1ccccc1C(=O)O)c1cc(Cl)c(OC(C)=O)cc1O2,NF-kB SEAP reporter activity,[2]; [7],1.04
same,NF-kB SEAP reporter activity,[2]; [8],1.41
COc1cc(C2CC(c3ccccc3)=NN2C(N)=S)cc(OC)c1OC (stereo not drawn) (library stock concentration (final ~1000-fold dilution): 10 mM),NF-kB SEAP reporter activity,[1]; agonist: LPS (TLR4) 0.1 ug/mL,1.16
same,NF-kB SEAP reporter activity,[1]; [4],1.25
same,NF-kB SEAP reporter activity,[1]; [5],0.997
same,NF-kB SEAP reporter activity,[1]; [6],1.13
COc1cc(C2CC(c3ccccc3)=NN2C(N)=S)cc(OC)c1OC (stereo not drawn),NF-kB SEAP reporter activity,[2]; [7],1.58
same,NF-kB SEAP reporter activity,[2]; [8],1.29
COc1cc(N2CCN(C)CC2)ccc1Nc1ncc2c(n1)N(C)c1ccccc1C(=O)N2,NF-kB SEAP reporter activity,[2]; [7],0.928
same,NF-kB SEAP reporter activity,[2]; [8],1.03
COc1cc(N2CCC(N)CC2)ccc1Nc1ncc(Cl)c(-c2c[nH]c3ccccc23)n1 (library stock concentration (final ~1000-fold dilution): 10 mM),NF-kB SEAP reporter activity,[3]; agonist: LPS (TLR4) 0.1 ug/mL,0.166
same,NF-kB SEAP reporter activity,[3]; [4],0.19
same,NF-kB SEAP reporter activity,[3]; [5],0.0626
same,NF-kB SEAP reporter activity,[3]; [6],0.118
CCOc1cc(N2CCC(O)CC2)ccc1Nc1ncc2c(n1)N(C)c1ccccc1C(=O)N2C (library stock concentration (final ~1000-fold dilution): 10 mM),NF-kB SEAP reporter activity,[1]; agonist: LPS (TLR4) 0.1 ug/mL,3.72
same,NF-kB SEAP reporter activity,[1]; [4],1.57
same,NF-kB SEAP reporter activity,[1]; [5],1
same,NF-kB SEAP reporter activity,[1]; [6],1.48
O=C(c1ccc(C(=O)N2CCC(N3CCCC3)CC2)c(Nc2ccccc2)c1)N1CCC(N2CCCC2)CC1 (library stock concentration (final ~1000-fold dilution): 10 mM),NF-kB SEAP reporter activity,[1]; agonist: LPS (TLR4) 0.1 ug/mL,0.933
same,NF-kB SEAP reporter activity,[1]; [4],0.944
same,NF-kB SEAP reporter activity,[1]; [5],1.04
same,NF-kB SEAP reporter activity,[1]; [6],1.33
COc1cc(C(=O)N2CCC(N3CCN(C)CC3)CC2)ccc1Nc1ncc2c(n1)N(C)c1ccccc1C(=O)N2C,NF-kB SEAP reporter activity,[2]; [7],1.48
same,NF-kB SEAP reporter activity,[2]; [8],2.66
O=C(c1ccc(Nc2nccc(-c3cc4ccccc4s3)n2)cc1)N1CCC(N2CCCC2)CC1 (library stock concentration (final ~1000-fold dilution): 10 mM),NF-kB SEAP reporter activity,[3]; agonist: LPS (TLR4) 0.1 ug/mL,0.302 and 0.283
same,NF-kB SEAP reporter activity,[3]; [4],0.179 and 0.19
same,NF-kB SEAP reporter activity,[3]; [5],0.0736 and 0.0841
same,NF-kB SEAP reporter activity,[3]; [6],0.128 and 0.186
COc1cc(C(=O)N2CCC(N3CCN(C)CC3)CC2)ccc1Nc1ncc2c(n1)N(C)c1ccccc1C(=O)N2C (library stock concentration (final ~1000-fold dilution): 10 mM),NF-kB SEAP reporter activity,[1]; agonist: LPS (TLR4) 0.1 ug/mL,3.59
same,NF-kB SEAP reporter activity,[1]; [4],0.264
same,NF-kB SEAP reporter activity,[1]; [5],1.02
same,NF-kB SEAP reporter activity,[1]; [6],2.01
CCOc1cc(C(=O)N2CCC(N3CCN(C)CC3)CC2)ccc1Nc1ncc2c(n1)N(C1CCCC1)c1ccccc1C(=O)N2C (library stock concentration (final ~1000-fold dilution): 10 mM),NF-kB SEAP reporter activity,[3]; agonist: LPS (TLR4) 0.1 ug/mL,5.49
same,NF-kB SEAP reporter activity,[3]; [4],1.31
same,NF-kB SEAP reporter activity,[3]; [5],1.36
same,NF-kB SEAP reporter activity,[3]; [6],3.42
CCOc1cc(N2CCC(O)CC2)ccc1Nc1ncc2c(n1)N(C)c1ccccc1C(=O)N2C,NF-kB SEAP reporter activity,[2]; [7],1.23
same,NF-kB SEAP reporter activity,[2]; [8],1.91
COc1cc(N2CCN(C)CC2)ccc1Nc1ncc2c(n1)N(C)c1ccccc1C(=O)N2 (library stock concentration (final ~1000-fold dilution): 10 mM),NF-kB SEAP reporter activity,[1]; agonist: LPS (TLR4) 0.1 ug/mL,0.966
same,NF-kB SEAP reporter activity,[1]; [4],0.514
same,NF-kB SEAP reporter activity,[1]; [5],1.08
same,NF-kB SEAP reporter activity,[1]; [6],1.61
O=C(c1ccc(C(=O)N2CCC(N3CCCC3)CC2)c(Nc2ccccc2)c1)N1CCC(N2CCCC2)CC1,NF-kB SEAP reporter activity,[2]; [7],0.917
same,NF-kB SEAP reporter activity,[2]; [8],1.12
CCOc1cc(C(=O)N2CCC(N3CCN(C)CC3)CC2)ccc1Nc1ncc2c(n1)N(C1CCCC1)c1ccccc1C(=O)N2C,NF-kB SEAP reporter activity,[2]; [9],1.44
same,NF-kB SEAP reporter activity,[2]; [10],2.71
COc1cc(N2CCC(N)CC2)ccc1Nc1ncc(Cl)c(-c2c[nH]c3ccccc23)n1,NF-kB SEAP reporter activity,[2]; [9],0.251
same,NF-kB SEAP reporter activity,[2]; [10],0.226
